The results in this text go back to PubChem BioAssay.

Each structure is given as a SMILES string. A number with no mark means an inactive call. Inconclusive results are not listed. Calls of active or inactive are those of the source.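 Rule for the calls, unless noted: active = viability increase at or above a cutoff of the median across tested compounds plus 3 SD (cut at about 8.5% in these data, passing the limit was not always enough); inconclusive = some gains above the cutoff, reason not given; inactive = the rest.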

The nature of one assay: viability gain of MRP-1-high H69AR cells under doxorubicin, pilot screen, MRP-1 activator project, CellTiter-Glo, duplicate (AID 807).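 Note: compound pretreatment 18-22 h then 72 h combined with doxorubicin; 0% = doxorubicin alone and 100% = vehicle without doxorubicin.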 The note with it: H69AR viability with doxorubicin, CellTiter-Glo luminescence; at 10 µM; stronger effect = higher value. (In ATP-based viability assays light output follows the ATP content of the culture.)
With `CC(C)(C)NS(=O)(=O)c1ccc(OCC(=O)Nc2ccc3c(c2)OCCO3)cc1`, the viability increase was -0.9%.
In the case of `C=C(C)Cn1c(CCNC(=O)C(C)(C)C)nc2ccccc21`, the viability increase was 0.45%.
The same measure, in the same setting: the value for `Cc1cc2cc(CN(Cc3ccc4c(c3)OCO4)C(=O)c3cnccn3)c3nnnn3c2cc1C` was -5.49%; that for `O=C(CN(CC(=O)N1CCOCC1)S(=O)(=O)c1ccc(Br)s1)N1CCOCC1` was -3.71%.
The same measure, in the same setting: the value for `Cn1cc(S(=O)(=O)CC(=O)Nc2ccc3c(c2)OCCO3)c2ccccc21` was -1.77%; that for `CC(=O)c1ccc(N2CCN(C(=O)c3ccc(NC(=O)C4CCCO4)cc3)CC2)cc1` (stereo not given) was -3%.
Same read-out and setting: for `COc1cc2c(cc1OC)C(C(=O)Nc1cccc(C)n1)C(c1cccnc1)N(C)C2=O` (stereo not given) the value was -3.94%.
Regarding `CCOC(=O)c1c(NC(=O)c2ccc(Cl)s2)sc(C)c1C`, the viability increase is -8.89%.
Same read-out and setting: for `CCCC(=O)Nc1cc(C)c(NC(=O)Cc2ccccc2)cn1` the value was -1.76%; for `O=C(CCS(=O)(=O)c1ccccc1)Nc1nc2c(s1)COc1ccccc1-2`, -8.46%.
For the compound `CC(=O)NCC(=O)N(c1c(C)n(C)n(-c2ccccc2)c1=O)C1(C(=O)NC2CCCC2)CCCCC1`, the viability increase is -0.84%.
Take `CC(NC(=O)C(C)(C)C)c1nc2ccccc2n1C` (stereo not given): the viability increase is -3.14%.
The same measure, in the same setting: the value for `Cc1cccc(N(CC(=O)Nc2c(C)n(C)n(-c3ccccc3)c2=O)S(C)(=O)=O)c1C` was -1.08%.
Same read-out and setting: for `CC(=O)Nc1c(C(=O)c2ccc(F)cc2)oc2ccccc12` the value was -3.23%; for `COc1ccc(NC2=NCC(=O)N2c2ccccc2)c(OC)c1`, -0.89%; for `Cc1c(C(=O)N(C)Cc2ccccc2)oc2ccc(S(=O)(=O)N3CCCC3)cc12`, -5.85%.
As to `COc1ccc2c(c1)-c1nc(NC(=O)c3cccs3)sc1CC2`, the viability increase is -1.82%.
On the same count and under the same terms, for `Cc1nc2nc(SCC(=O)N3CCOCC3)nn2c(C)c1Cc1c(F)cccc1Cl` the value was -6.91%; for `O=C(CS(=O)(=O)c1cn(Cc2cccc(F)c2)c2ccccc12)N1CCCCC1`, -3.96%; for `COc1ccc(-c2cc3ccccc3n2CC(O)Cn2nc(C)cc2C)cc1` (stereo not given), -4.13%.
Turning to `NC(=O)C1CCN(C(=O)CCCCCn2c(=O)[nH]c3ccsc3c2=O)CC1`, the viability increase was -3.22%.
The same measure, in the same setting: the value for `CC1CCCN(c2nc3c(c(=O)n(C)c(=O)n3C)n2Cc2ccccc2)C1` (stereo not given) was -2.17%.
On the same count and under the same terms, for `O=C(Nc1ccc(Br)cc1Cl)c1cnccn1` the value was -0.71%; for `CCOC(=O)N1CCC(NC(=O)C(Cc2ccccc2)NC(=O)C2CCCCC2)CC1` (stereo not given), -2.92%.
Same read-out and setting: for `Cc1c(C(=O)Nc2ccncc2)sc2nc(-c3ccc(F)cc3)cn12` the value was -6.8%; for `Cc1ccnc(Sc2nc3c(c(=O)[nH]c(=O)n3C)n2CCCc2ccccc2)n1`, -2.18%; for `CCC(=O)Nc1cc(C)c(NC(=O)c2ccco2)cn1`, 0.56%.
On to `Cc1c(C(=O)NCCC2=CCCCC2)oc2ccc(S(=O)(=O)N3CCOCC3)cc12`, for which the viability increase was -0.96%.
Same read-out and setting: the value for `COCCn1c(=O)[nH]c2cc(C(=O)NCCN3CCN(c4ccccc4F)CC3)ccc2c1=O` was -1.27%; that for `CCOc1cc(CNC(=O)CN2C(=O)c3ccccc3S2(=O)=O)ccc1OC` was -0.6%.
Regarding `O=C(C1=C(O)C(=O)N(CCc2ccccc2)C1c1cccnc1)c1ccco1` (stereo not given), the viability increase is -3.61%.
Still for that read-out and setting: the value for `COCCNC(=O)c1cn(C)c(=O)c2cc(OC)c(OC)cc12` was -1.73%; that for `O=C(OCC(=O)N1CCN(C(=O)c2ccco2)CC1)C1=COCCO1` was -3.83%; that for `O=C(c1ccccn1)N1CCN(c2ccc(C(F)(F)F)cn2)CC1` was 0.37%.
Still for that read-out and setting: for `OCC1(c2cc(C(F)(F)F)n[nH]2)CCCCC1` the value was -2.12%; for `Cc1c(NC(=O)CCC2CCCCC2)c(=O)n(-c2ccccc2)n1C`, -0.39%.
The same measure, in the same setting: for `Brc1cc(Br)c2ncnc(N3CCCCC3)c2c1` the value was -7.95%.
As for `Cn1c(=O)[nH]c(=O)c2c1nc(Sc1ncccn1)n2CCCc1ccccc1`, the viability increase was -4.15%.
Same read-out and setting: for `CNC(=O)c1ccc(-c2sc3nc(N4CCOCC4)c4c(c3c2N)CCCC4)o1` the value was -7.88%; for `CC(=O)c1cccc(NC(=O)N2CCCC2C(=O)Nc2c(C)cccc2C)c1` (stereo not given), -2.28%.

A further assay can be described thus: growth suppression of beta-catenin knockout HCT116, pilot screen, human colon tumor cells (AID 823;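 active = cell viability at or below a set limit in both duplicate runs, the limit being the all-compound median minus 4 SD, cut at about 23% in these data, passing the limit was not always enough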;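 note: 0% = wells killed by 20 µM Hyamine and 100% = untreated DMSO cell wells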). The settings on record: CellTiter-Glo, 60 h, at 10 µM, stronger effect = lower value.
What is called viability is a read-out of living cells in per cent, often relative to untreated cells. On to `CC(C)(C)NS(=O)(=O)c1ccc(OCC(=O)Nc2ccc3c(c2)OCCO3)cc1`, for which the viability is 102%.
Consider `C=C(C)Cn1c(CCNC(=O)C(C)(C)C)nc2ccccc21`, for which the viability is 100%.
On the same count and under the same terms, the value for `Cc1cc2cc(CN(Cc3ccc4c(c3)OCO4)C(=O)c3cnccn3)c3nnnn3c2cc1C` was 87.2%.
Still for that read-out and setting: for `O=C(CN(CC(=O)N1CCOCC1)S(=O)(=O)c1ccc(Br)s1)N1CCOCC1` the value was 98%; for `Cn1cc(S(=O)(=O)CC(=O)Nc2ccc3c(c2)OCCO3)c2ccccc21`, 106%.
The same measure, in the same setting: for `CC(=O)c1ccc(N2CCN(C(=O)c3ccc(NC(=O)C4CCCO4)cc3)CC2)cc1` (stereo not given) the value was 91.2%.
Regarding `COc1cc2c(cc1OC)C(C(=O)Nc1cccc(C)n1)C(c1cccnc1)N(C)C2=O` (stereo not given), the viability is 91.7%.
Still for that read-out and setting: the value for `CCOC(=O)c1c(NC(=O)c2ccc(Cl)s2)sc(C)c1C` was 12.6% (active); that for `CCCC(=O)Nc1cc(C)c(NC(=O)Cc2ccccc2)cn1` was 98.2%.
Turning to `O=C(CCS(=O)(=O)c1ccccc1)Nc1nc2c(s1)COc1ccccc1-2`, the viability was 5.88% (active).
Same read-out and setting: for `CC(=O)NCC(=O)N(c1c(C)n(C)n(-c2ccccc2)c1=O)C1(C(=O)NC2CCCC2)CCCCC1` the value was 97.2%.
On the same count and under the same terms, for `CC(NC(=O)C(C)(C)C)c1nc2ccccc2n1C` (stereo not given) the value was 95.1%; for `Cc1cccc(N(CC(=O)Nc2c(C)n(C)n(-c3ccccc3)c2=O)S(C)(=O)=O)c1C`, 95.3%; for `CC(=O)Nc1c(C(=O)c2ccc(F)cc2)oc2ccccc12`, 87.4%.
On the same count and under the same terms, for `COc1ccc(NC2=NCC(=O)N2c2ccccc2)c(OC)c1` the value was 91.5%.
On to `Cc1c(C(=O)N(C)Cc2ccccc2)oc2ccc(S(=O)(=O)N3CCCC3)cc12`, for which the viability was 54.3%.
With `COc1ccc2c(c1)-c1nc(NC(=O)c3cccs3)sc1CC2`, the viability is 33.6%.
With `Cc1nc2nc(SCC(=O)N3CCOCC3)nn2c(C)c1Cc1c(F)cccc1Cl`, the viability was 88.4%.
With `O=C(CS(=O)(=O)c1cn(Cc2cccc(F)c2)c2ccccc12)N1CCCCC1`, the viability was 73.2%.
Still for that read-out and setting: the value for `COc1ccc(-c2cc3ccccc3n2CC(O)Cn2nc(C)cc2C)cc1` (stereo not given) was 69.5%; that for `NC(=O)C1CCN(C(=O)CCCCCn2c(=O)[nH]c3ccsc3c2=O)CC1` was 96.4%; that for `CC1CCCN(c2nc3c(c(=O)n(C)c(=O)n3C)n2Cc2ccccc2)C1` (stereo not given) was 85.9%.
Same read-out and setting: for `O=C(Nc1ccc(Br)cc1Cl)c1cnccn1` the value was 84.1%.
For `CCOC(=O)N1CCC(NC(=O)C(Cc2ccccc2)NC(=O)C2CCCCC2)CC1` (stereo not given), the viability is 100%.
Same read-out and setting: for `Cc1c(C(=O)Nc2ccncc2)sc2nc(-c3ccc(F)cc3)cn12` the value was 42.3%; for `Cc1ccnc(Sc2nc3c(c(=O)[nH]c(=O)n3C)n2CCCc2ccccc2)n1`, 91.8%; for `CCC(=O)Nc1cc(C)c(NC(=O)c2ccco2)cn1`, 98.5%.
For the compound `Cc1c(C(=O)NCCC2=CCCCC2)oc2ccc(S(=O)(=O)N3CCOCC3)cc12`, the viability was 31.5%.
For the compound `COCCn1c(=O)[nH]c2cc(C(=O)NCCN3CCN(c4ccccc4F)CC3)ccc2c1=O`, the viability was 94.3%.
Same read-out and setting: the value for `CCOc1cc(CNC(=O)CN2C(=O)c3ccccc3S2(=O)=O)ccc1OC` was 98.1%.
Still for that read-out and setting: the value for `O=C(C1=C(O)C(=O)N(CCc2ccccc2)C1c1cccnc1)c1ccco1` (stereo not given) was 104%; that for `COCCNC(=O)c1cn(C)c(=O)c2cc(OC)c(OC)cc12` was 95.5%; that for `O=C(OCC(=O)N1CCN(C(=O)c2ccco2)CC1)C1=COCCO1` was 105%.
Regarding `O=C(c1ccccn1)N1CCN(c2ccc(C(F)(F)F)cn2)CC1`, the viability was 96.5%.
On the same count and under the same terms, the value for `OCC1(c2cc(C(F)(F)F)n[nH]2)CCCCC1` was 91.4%.
Turning to `Cc1c(NC(=O)CCC2CCCCC2)c(=O)n(-c2ccccc2)n1C`, the viability was 99.4%.
Still for that read-out and setting: the value for `Brc1cc(Br)c2ncnc(N3CCCCC3)c2c1` was 15.9% (active); that for `Cn1c(=O)[nH]c(=O)c2c1nc(Sc1ncccn1)n2CCCc1ccccc1` was 97%; that for `CNC(=O)c1ccc(-c2sc3nc(N4CCOCC4)c4c(c3c2N)CCCC4)o1` was 39.6%.
Take `CC(=O)c1cccc(NC(=O)N2CCCC2C(=O)Nc2c(C)cccc2C)c1` (stereo not given): the viability was 94.1%.
